In PubChem BioAssay AID720519 (National Center for Advancing Translational Sciences (NCATS), 2013):
Records with an inconclusive call do not appear. The source made the active and inactive calls. Calls follow the shape of the dose curve; as a rule, active = well fitted activation curve with a large enough effect; inconclusive = small, poorly fitted or top-dose-only effect; inactive = flat fitted curve, though single readings scatter.

experiment: qHTS for Inhibitors of Cell Surface uPA Generation: Confirmatory Assay for Cherry-picked Compounds; conditions: cell surface uPA activity generation, qHTS confirmation; series mostly up to 115 µM; inhibition: at the top concentration; as to inhibition: 0% is about no effect
Procedure, shortened: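 RAW 264.7 cells at 4000/well, incubated overnight, then treated with compounds. After 24 h at 37 C, viability was read by ATPlite luminescence. An increase in signal indicates blocked uPA-dependent LF entry.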
Potency is read from the fitted curve at half-maximal effect.

inhibition, inactive:
CCc1ccccc1NC(=O)CN(C)C(=O)CSc1nnc(Nc2cccc(C)c2C)s1 -2.94%, CC(=O)Nc1nc2ccccc2[nH]1 -0.707%, CCCc1nn2c(=O)cc(CSCC(=O)Nc3ccccc3)nc2s1 0.845%, O=C(Nc1ccc(NC(=O)c2ccco2)c(Cl)c1)c1ccccc1 -0.468%, COCCNC(=S)N(CCc1c(C)[nH]c2ccccc12)Cc1ccco1 -2.32%, C=CCc1cc(S(=O)(=O)c2ccc(O)c(CC=C)c2)ccc1O 3.72%, Cc1cc(-c2ccccc2)nc(N/N=C/c2ccc(N(C)C)cc2)n1 -2.59%, CSc1ccccc1OCc1cc(C(=O)NCCCn2nc(C)cc2C)no1 -3.03%, CCOc1ccc(NS(=O)(=O)c2ccc(C(=O)N3CCC3)cc2)cc1 -1.37%, O=C(Nc1ccnn1C1CCN(CCCC2CCCC2)CC1)c1ccccc1 -3.29%, CCOCCCn1c(SCC(=O)Nc2oc(C)c3c(C)n[nH]c(=O)c23)nc2ccccc2c1=O -2.17%, CC1CCC(NC(=O)c2nn(C)c3c2CS(=O)(=O)c2ccccc2-3)CC1 (stereo not drawn) -2.66%, C[C@H](CO)N1C[C@H](C)[C@@H](CN(C)C(=O)Nc2ccccc2)Oc2c(NS(=O)(=O)c3ccccc3)cccc2C1=O 0.588%, O=C(N/N=C/c1cccnc1)c1ccccc1[N+](=O)[O-] -3.09%, Cc1cc(C)n(CCCNC(=O)c2ccc(C)o2)n1 -2.18%, CC(C)NCC1CCc2cc(CO)c([N+](=O)[O-])cc2N1 (stereo not drawn) 4.66%, CN1CCN(C2=Nc3ccccc3Oc3ccc(Cl)cc32)CC1 0.247%, COCCOC(=O)C1=C(C)NC(=O)NC1c1cccc2ccccc12 (stereo not drawn) 1.45%, Cc1ccccc1C(=O)Nc1ccccc1N1CCCCC1 0.132%, O=C(/C=C/c1cccc(F)c1)Nc1cc(S(=O)(=O)N2CCOCC2)ccc1Cl -2.51%, COc1ccccc1CNC(=O)CCCn1nc(C)c2c(C)n(-c3ccccc3)nc2c1=O -2.78%, COc1cc(CNCc2ccc3c(c2)OCO3)c([N+](=O)[O-])cc1OC -0.654%, O=C(NCC1CCCO1)c1c(O)c2cccc3c2n(c1=O)CCC3 (stereo not drawn) -3.48%, COc1ccc(N(CN2C(=O)c3ccccc3C2=O)C(=O)C(C)C)cc1 -1.14%, COc1ccc(CNC(=O)C2CCC(CNS(=O)(=O)c3ccc(C)cc3)CC2)cc1 (stereo not drawn) -1.64%, Cc1ccc2c(c1)N(CC(=O)NCCCc1ccccc1)C(=O)c1cccnc1O2 5.78%, Cc1ccc(NC(=O)CSc2nncn2N)cc1C 2.68%, COc1ccc(C(=O)N[C@H](C(=O)NCc2cccs2)C(C)C)cc1 -1.65%, OCC[C@@H]1C[C@H](O)[C@@H](O)[C@]2(OCCc3ccccc32)O1 -1.16%, O=C(CN(c1ccccc1F)S(=O)(=O)c1ccccc1)Nc1ccc2c(c1)OCCO2 -3.45%, O=C(O)C(Nc1nc(C(F)(F)F)nc2ccccc12)c1ccccc1 (stereo not drawn) 0.904%, COc1ccccc1N1CCN(CC(=O)c2c(C)[nH]c3ccccc23)CC1 1.37%, CC(C)CCN1C(=O)c2ccc(-c3nc4ccccc4c(=O)o3)cc2C1=O -1.5%, CC(=O)c1cnc2nc(SCc3cccc(C)c3)nn2c1C -2.2%, CNS(=O)(=O)c1cc(-c2nnc(Nc3ccc(CC(N)=O)cc3)c3ccccc23)ccc1C -0.898%, CCOc1ccc(CCNC(=O)Cc2ccc(NC3=NC4CS(=O)(=O)CC4S3)cc2)cc1OCC (stereo not drawn) 2.7%, COc1cc(NC(=O)COC(=O)c2cc(S(=O)(=O)N3CCCCC3)ccc2Cl)c(C)cc1[N+](=O)[O-] 0.838%

Potency, active:
CC(C)C1Oc2ccccc2N(CC(=O)NC2CCCCC2)C1=O (stereo not drawn) 32.9 µM
